The campaign covered roughly 310,000 compounds. About 11,000 (3.5%) were called active. Inconclusive results (about 8%) are left out. The call rests on the fitted dose curve; in most records, active means well fitted inhibition curve with a large enough effect; inconclusive means small, poorly fitted or top-dose-only effect, or effect the other way; inactive means flat fitted curve, though single readings scatter. Shown is part of a subset that was picked to be rich in actives. Entries that show only a call come without a potency.
Test: VP16 counterscreen qHTS for inhibitors of ROR gamma transcriptional activity;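 further: Gal4-VP16 expression switched on by copper sulfate through the metallothionein promoter; nearly all actives have a fitted effect of over 50% in size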
Settings: Drosophila S2 Gal4-VP16 UAS-luciferase, luminescence, 20 h; series mostly up to 53.6 µM
Potency means the concentration at half of the fitted maximal effect.

| Structure (SMILES) | Potency | activity, negative = inhibition |
| --- | --- | --- |
| O=C(Cn1ncc2c3ccccc3n(Cc3ccccc3)c2c1=O)NCCCN1CCOCC1 | inactive | – |
| NC(=O)N1CCc2ccccc21 | inactive | – |
| COc1ccc(S(=O)(=O)NCCc2cc3ccc(C)c(C)c3[nH]c2=O)cc1 | inactive | – |
| COC(=O)c1ccc(N2CCOCC2)c(NC(=O)c2ccc3c(c2)OCCO3)c1 | inactive | – |
| S=C1SCN(CCN2CCOCC2)CN1Cc1ccccc1 | inactive | – |
| CC(C)OCCCNC(=O)c1cc(Sc2ccc(F)cc2)nc2ccccc12 | inactive | – |
| CCC(C(=O)NCCC(C)C)N(Cc1ccccc1Cl)C(=O)c1snc(C(N)=O)c1N (stereo not drawn) | inactive | – |
| COc1ccc(OC)c(NC(=O)c2ccc3c(c2)C(=O)N(c2ccc(OC(C)=O)cc2)C3=O)c1 | inactive | – |
| CC(=O)Nc1cccc(C(=O)OCN2C(=O)c3ccccc3C2=O)c1 | inactive | – |
| O=C(O)CCCn1c(=O)c2cccn2c2ccc(F)cc21 | inactive | – |
| CCCc1cc(C(=O)N2CCCC(CO)(CCCc3ccccc3)C2)n(C)n1 (stereo not drawn) | inactive | – |
| CCCCCCn1cc(C(=O)O)c(=O)c2cc(F)c(N3CCCCC3)cc21 | inactive | – |
| Nc1nc(Nc2ccccc2F)nc(NC2CCCCC2)c1[N+](=O)[O-] | inactive | – |
| CCN(CC)S(=O)(=O)c1ccc(-c2cn3ccc(C)cc3n2)cc1 | inactive | – |
| COc1ccc2nc(C)cc(Nc3cccc(C(=O)O)c3)c2c1 | inactive | – |
| O=c1c2ccccc2nc2n1C1(CCCCC1)Cc1ccccc1-2 | inactive | – |
| CCCCOc1ccc(C(C)(O)CCN2CCOCC2)cc1 (stereo not drawn) | inactive | – |
| CC(=O)c1ccc2c(c1)OCCOCCOc1ccc(C(C)=O)cc1OCCOCCO2 | inactive | – |
| CN1C/C(=C/c2cccs2)C(=O)/C(=C\c2cccs2)C1 | inactive | – |
| Cc1cc(F)ccc1NC(=S)NCCc1ccccc1 | 5.62 µM (active) | – |
| Cn1c(SCC(=O)N2CCCC2)nnc1-c1cccs1 | inactive | – |
| COC(=O)C1CCN(C(=O)c2ccc3oc(Cc4ccc(Cl)cc4)nc3c2)CC1 | inactive | – |
| CCC(=O)c1ccc(OCC(=O)Nc2ccc3nc(C)sc3c2)cc1 | inactive | – |

| Structure (SMILES) | Potency | activity, negative = inhibition |
| --- | --- | --- |
| COc1ccc2nc(Nc3nc(-c4ccncc4)cs3)sc2c1 | inactive | – |
| Cc1ccc(/C=C2\CCn3c2nc2cc(C(=O)O)ccc2c3=O)c(C)c1 | inactive | – |
| CCOC(=O)N1CCN(Cc2nc3cc(NC(=O)CC)ccc3n2CC)CC1 | inactive | – |
| COc1ccc(-c2nc(N)ncc2-c2ccc(Cl)cc2)c(O)c1 | inactive | – |
| CC1CCN(S(=O)(=O)c2ccc3[nH]c(=O)ccc3c2)CC1 | inactive | – |
| Cc1nn(C)c(Cl)c1CN1CCC(Oc2ccc(C(=O)N3CCCC3)cc2)CC1 | inactive | – |
| O=C(Nc1ccc(F)cc1)C(=O)c1cn(CC(=O)N2CCOCC2)c2ccccc12 | inactive | – |
| CC1=NN(C(=O)c2ccccc2Br)C(O)(c2cccnc2)C1 (stereo not drawn) | 12.6 µM (active) | – |
| NCCCCCC(=O)N/N=C/c1ccc2nccnc2c1 | inactive | – |
| O=C(Nc1nc(-c2cccnc2)cs1)c1ccccc1F | inactive | – |
| C=C1CCN(C(CC(C)C)C(=O)N2CCOCC2)S(=O)(=O)c2ccccc21 (stereo not drawn) | inactive | – |
| CC(C)=CCN1CCN(Cc2cc3ccccc3[nH]2)CC1CCO (stereo not drawn) | inactive | – |
| COc1ccc(/C=C/C2=CC(C)(C)NC(=S)N2)c(OC)c1 | 3.55 µM (active) | – |
| Cc1nc2cc3c(cc2s1)OCO3 | inactive | – |
| CCc1ccc(N(CC(=O)Nc2sc3c(c2C(=O)OC)CCCC3)S(C)(=O)=O)cc1 | inactive | – |
| Cc1nn(C(C)C(=O)NCCC2=CCCCC2)c(=O)c2nn(-c3ccccc3)c(C)c12 (stereo not drawn) | inactive | – |
| COc1ccccc1NC(=O)N1CCCC1C(=O)NCc1cccs1 (stereo not drawn) | inactive | – |
| CCOc1cccc(/C=N/N2C(=O)CSC2=S)c1O | 12.6 µM (active) | – |
| Cc1cc(N/C=C\C(=O)c2ccc(Cl)c(Cl)c2)no1 | inactive | – |
| S=C(NCCc1ccccc1)Nc1ccccc1 | 17.8 µM (active) | – |
| CCOc1ccccc1/C=N/Nc1nc2ccccc2o1 | 7.08 µM (active) | – |
| CC(=O)Nc1cccc(NC(=O)c2ccc3c(c2)CCN3S(C)(=O)=O)c1 | inactive | – |
| Cc1nn(CC(=O)NC2CCCCC2)c(=O)c2cccn12 | inactive | – |

| Structure (SMILES) | Potency | activity, negative = inhibition |
| --- | --- | --- |
| CCC(=O)N(CCc1ccccc1)Cc1cc2cc(C)ccc2[nH]c1=O | inactive | – |
| CC(C)=N/N=C1/NC(=O)C(Cc2ccccc2)S1 (stereo not drawn) | 2.82 µM (active) | – |
| Cc1ccc(S(=O)(=O)N(C)CC(=O)NCCc2c[nH]c3ccccc23)cc1 | inactive | – |
| O=C(NNC(=S)NCc1ccccc1)c1ccc(OC(F)F)cc1 | inactive | – |
| COc1ccc(S(=O)(=O)N(CC(=O)N/N=C/c2ccccc2C(=O)O)c2ccccc2OC)cc1 | inactive | – |
| Cc1cccnc1CCNC(=O)C1CCC(=O)N(Cc2cccc(F)c2)C1 (stereo not drawn) | inactive | – |
| CN(c1ccccc1)S(=O)(=O)c1cc(C(=O)OCC(=O)N2CCN(C(=O)c3ccco3)CC2)ccc1Cl | inactive | – |
| Cc1cnc(CNc2nc(-c3cccnc3)nc3ccccc23)cn1 | inactive | – |
| CCCn1nnnc1NC(=O)COc1ccc(Cl)cc1C | 2 µM (active) | – |
| Cc1nnnn1/C(=C\c1ccccc1)C(=O)OCC(=O)N1CC2(C)CC1CC(C)(C)C2 (stereo not drawn) | 10 µM (active) | – |
| Oc1ccc(N=Nc2nccs2)c(O)c1 | inactive | – |
| CCCC[C@]12Cc3cc(OC)c(OC)cc3C(O1)C1=C(CC3(CCCCC3)OC1=O)O2 | – | 7.46% [at 10 µM] (inactive) |
| CCOc1ccc(NC(=O)c2nc(SCC)ncc2Cl)cc1 | inactive | – |
| CC(=O)Nc1cccc(Nc2nc(-c3cccs3)nc3ccccc23)c1 | inactive | – |
| CCNC(=O)N1CCCC(C(=O)c2ccc(-c3ccccc3)cc2)C1 (stereo not drawn) | inactive | – |
| COc1ccc(Cc2nnc(NC(=O)c3ccc(OC)cc3OC)s2)cc1 | inactive | – |
| Cc1ccc(NC2CCCN(C(=O)CCc3cn[nH]c3)C2)cc1C (stereo not drawn) | inactive | – |
| COc1ccccc1CN1CC(C(=O)NCCc2cn[nH]c2)CCC1=O (stereo not drawn) | inactive | – |
| COc1cc(/C=N/Nc2nn3cnnc3c3ccccc23)cc(OC)c1OC | inactive | – |
| CCC(C(=O)NC1CCCCC1)N(C(=O)c1snc(C(N)=O)c1N)c1ccc(OC)cc1OC (stereo not drawn) | inactive | – |
| C/C(=N/NC(=O)c1ccncc1)c1ccc2c(c1)OCO2 | inactive | – |
| COc1cc(-c2n[nH]c(=S)n2Cc2ccccc2)cc(OC)c1OC | inactive | – |
| CN(C)/C=C1\C=C(c2ccccc2)OC1=O | 35.5 µM (active) | – |

| Structure (SMILES) | Potency | activity, negative = inhibition |
| --- | --- | --- |
| COc1ccc(S(=O)(=O)N2CCC(C(=O)NCc3ccco3)CC2)cc1C | inactive | – |
| O=C(c1ccccc1F)N(Cc1ccccc1)Cc1ccccc1 | inactive | – |
| CCN(CC(=O)Nc1ccc(Cl)c(S(=O)(=O)N(C)C)c1)Cc1nc2ccccc2c(=O)[nH]1 | inactive | – |
| COc1ccc(CNc2ncnc3ccccc23)cc1 | 7.08 µM (active) | – |
| CCOC(=O)C1=C(O)CSC1=Nc1cccc(Cl)c1 | inactive | – |
| c1ccc2cc3c(NCCN4CCOCC4)ccnc3cc2c1 | 12.6 µM (active) | – |
| CCCC(=O)N(CCc1ccccc1)Cc1nc2ccccc2c(=O)[nH]1 | inactive | – |
| CCN1C(=S)N[C@@H](c2cccc(C(F)(F)F)c2)C(C(=O)OC)=C1C | inactive | – |
| COc1ccc(CCNC(=O)CSCc2ccc(Br)cc2)cc1OC | inactive | – |
| CC1CCCCN1S(=O)(=O)c1ccc(C(=O)Nc2nnc(-c3cccs3)o2)cc1 (stereo not drawn) | 0.891 µM (active) | – |
| CCc1ccc(OCC(=O)NCC(c2ccc(Cl)cc2)N2CCCCC2)cc1 (stereo not drawn) | inactive | – |
| CC(=O)c1c(-c2ccccc2)c2ccccc2[nH]c1=O | inactive | – |
| Cc1cc(-c2n[nH]c(=S)n2/N=C/C(Br)=C/c2ccccc2)n[nH]1 | 11.2 µM (active) | – |
| O=C(Nc1cccc(S(=O)(=O)Nc2ccc(Cl)cc2)c1)c1ccc2c(c1)OCCO2 | 0.794 µM (active) | – |
| COc1ccc(-c2nn(-c3ccccc3)cc2/C=N/Nc2ccccn2)cc1OC | 8.91 µM (active) | – |
| Brc1ccc2nc(N3CCCC3)sc2c1 | inactive | – |
| CCCC1CCC(=NNC(=S)NCCc2ccccc2)CC1 (stereo not drawn) | 11.2 µM (active) | – |
| O=C1c2cccc3cc(Br)cc(c23)C(=O)N1Nc1ccccc1 | inactive | – |
| O=C1/C(=C\c2ccsc2)NC(=S)N1c1ccccc1 | 22.4 µM (active) | – |
| Cc1cc2cc(CNC(=O)c3ccc(S(=O)(=O)N4CCOCC4)cc3)ccc2[nH]1 | inactive | – |
| O=[N+]([O-])c1c(NCCO)cc(Sc2nc3ccccc3s2)c2nonc12 | 5.01 µM (active) | – |
| O=C(NC(=S)Nc1ccc(Cl)cc1Cl)C1CC1 | 5.62 µM (active) | – |
| COCCN(CCOC)S(=O)(=O)c1ccc(C(=O)Nc2nc3c(s2)CCc2ccccc2-3)cc1 | 12.6 µM (active) | – |

| Structure (SMILES) | Potency | activity, negative = inhibition |
| --- | --- | --- |
| COc1cc(S(=O)(=O)N2CCN=C2c2ccccc2)ccc1Cl | inactive | – |
| Cc1nn(CCCC(=O)NCc2ccccc2Cl)c(=O)c2nccn12 | inactive | – |
| COc1ccc(CCn2c(=N)c(C(=O)NCc3ccco3)cc3c(=O)n4cccc(C)c4nc32)cc1 | inactive | – |
| COC(=O)c1cc(NC(=O)c2cccnc2)ccc1N1CCOCC1 | inactive | – |
| O=S(=O)(Nc1cccc(-n2cnnn2)c1)c1cnc(Cl)c(Cl)c1 | inactive | – |
| O=C1CCN(CCCc2ccccc2)CCN1CCO | inactive | – |
| CCn1c(C(C)NC(=O)c2ccc(C)cc2)n[nH]c1=S (stereo not drawn) | inactive | – |
| CCCCNC(=O)CCn1c(=S)[nH]c2cc3c(cc2c1=O)OCO3 | inactive | – |
| O=C(Nc1ccccc1N1CCCCC1)c1cccc(F)c1 | inactive | – |
| O=Cc1cn(Cc2ccccc2)nc1-c1cccnc1 | inactive | – |
| COC(=O)c1cccc(C(=O)N2CCC(CCC(=O)NCc3ccc(F)cc3)CC2)c1 | inactive | – |
| Cc1nc(/N=C(\N)NC(=O)NC2CCCCC2)nc2ccccc12 | 7.94 µM (active) | – |
| O=C(NCCc1nnc2ccc(SCC(=O)N3CCOCC3)nn12)c1ccccc1 | inactive | – |
| O=[N+]([O-])c1cccc2ncccc12 | inactive | – |
| COC1=C(N2CCOCC2)C(=O)c2ccccc2C1=O | inactive | – |
| CCn1ccnc1CNC(=O)CC1C(=O)NCCN1CCCc1ccccc1 (stereo not drawn) | inactive | – |
| COc1ccc(NS(=O)(=O)c2ccc(NC(=S)NC(=O)CC(C)C)cc2)cc1 | inactive | – |
| O=C(C1CCCN(S(=O)(=O)c2ccc([N+](=O)[O-])cc2)C1)N1CCCCC1 (stereo not drawn) | inactive | – |
| CCOC(OCC)c1ccc(/C=C\c2nccc(N)n2)cc1 | inactive | – |
| C=CCOc1c(Br)cc(/C=N\n2nnnc2N)cc1OC | inactive | – |
| COc1cccc2c(C)c(C(=O)O)[nH]c12 | 10 µM (active) | – |

Source: PubChem BioAssay AID2546 (National Center for Advancing Translational Sciences (NCATS), 2010)
